{"source": "PubChem BioAssay AID720641", "about": "(ICCB-Longwood Screening Facility, Harvard Medical School, 2013)", "test": "S. aureus growth inhibition at 42 and 30 °C, primary screen, LtaS inhibitor project, RN4220, two temperatures (AID 720641)", "conditions": "OD600, 20 h, 42 °C, stronger effect = lower value", "note": "Out of some 170,000 compounds screened, about 900 (0.53%) were called active. This is one part of a sample in which actives are shown more often than they occur.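 Rule for the calls: active = relative growth at most 50% at the other temperature and 20+ points below 30 °C, or under 10% at both; inactive = the rest, inconclusive results apart.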"}
{"molecule": "COc1ccc2c(c1)NC(c1ccccc1)c1cccn1-2", "note": "(stereo unspecified)", "values": [{"measurement": "relative growth", "value": "69.2% (inactive)"}, {"measurement": "relative growth", "setting": "measured here: growth at 30 °C", "value": 62.6, "unit": "%"}]}
{"molecule": "CCNS(=O)(=O)c1ccc(NC(=O)Nc2cccc(C(F)(F)F)c2)cc1", "values": [{"measurement": "relative growth", "value": "98.8% (inactive)"}, {"measurement": "relative growth", "setting": "measured here: growth at 30 °C", "value": 83.1, "unit": "%"}]}
{"molecule": "O=C(O)CCCC(=O)Nc1cc(C(F)(F)F)cc(C(F)(F)F)c1", "values": [{"measurement": "relative growth", "value": "101% (inactive)"}, {"measurement": "relative growth", "setting": "measured here: growth at 30 °C", "value": 71.5, "unit": "%"}]}
{"molecule": "CC(=O)Oc1ccc(OC(C)=O)c2c1C1C=CC2CC1", "values": [{"measurement": "relative growth", "value": "105% (inactive)"}, {"measurement": "relative growth", "setting": "measured here: growth at 30 °C", "value": 99.4, "unit": "%"}]}
{"molecule": "CC1CCCCN1S(=O)(=O)c1ccc(F)c(C(=O)Nc2ccccc2C(F)(F)F)c1", "note": "(stereo unspecified)", "values": [{"measurement": "relative growth", "value": "98.5% (inactive)"}, {"measurement": "relative growth", "setting": "measured here: growth at 30 °C", "value": 90, "unit": "%"}]}
{"molecule": "CCn1nc(C(=O)OCCCCN2C(=O)c3ccccc3C2=O)c2ccccc2c1=O", "values": [{"measurement": "relative growth", "value": "98.7% (inactive)"}, {"measurement": "relative growth", "setting": "measured here: growth at 30 °C", "value": 94.4, "unit": "%"}]}
{"molecule": "Nc1ccc(C(=O)Nc2ccc(C(=O)O)cc2N)cc1", "values": [{"measurement": "relative growth", "value": "108% (inactive)"}, {"measurement": "relative growth", "setting": "measured here: growth at 30 °C", "value": 98.5, "unit": "%"}]}
{"molecule": "O=C(CSc1nnc(-c2ccccc2)o1)N(CC1CCCO1)c1nc2ccccc2s1", "note": "(stereo unspecified)", "values": [{"measurement": "relative growth", "value": "101% (inactive)"}, {"measurement": "relative growth", "setting": "measured here: growth at 30 °C", "value": 92.8, "unit": "%"}]}
{"molecule": "Cc1cc(N2CCCCC2)nc2ccc(NC(=O)CCC(=O)N3CCC(C)CC3)cc12", "values": [{"measurement": "relative growth", "value": "78.9% (inactive)"}, {"measurement": "relative growth", "setting": "measured here: growth at 30 °C", "value": 78.2, "unit": "%"}]}
{"molecule": "Cc1cc(C)c(NC(=O)CSC2=NN3CCCC(=O)N=C3S2)c(C)c1", "values": [{"measurement": "relative growth", "value": "95% (inactive)"}, {"measurement": "relative growth", "setting": "measured here: growth at 30 °C", "value": 89, "unit": "%"}]}
{"molecule": "c1ccc2cc3cnccc3cc2c1", "values": [{"measurement": "relative growth", "value": "3.61% (active)"}, {"measurement": "relative growth", "setting": "measured here: growth at 30 °C", "value": 2.36, "unit": "%"}]}
{"molecule": "CN(C)[C@@H]1C(=O)C(C(N)=O)=C(O)[C@@]2(O)C(=O)C3=C(O)c4c(O)ccc(Cl)c4[C@@H](O)[C@H]3C[C@@H]12", "values": [{"measurement": "relative growth", "value": "-0.41% (active)"}, {"measurement": "relative growth", "setting": "measured here: growth at 30 °C", "value": -1, "unit": "%"}]}
{"molecule": "CC(C)=CCOc1ccc2c3c(c(=O)oc2c1C)CCCC3", "values": [{"measurement": "relative growth", "value": "97.9% (inactive)"}, {"measurement": "relative growth", "setting": "measured here: growth at 30 °C", "value": 97.1, "unit": "%"}]}
{"molecule": "COc1ccc(F)cc1C(O)CSCc1ccccc1", "note": "(stereo unspecified)", "values": [{"measurement": "relative growth", "value": "124% (inactive)"}, {"measurement": "relative growth", "setting": "measured here: growth at 30 °C", "value": 84.8, "unit": "%"}]}
{"molecule": "COCCCn1c(C)cc(C(=O)CSc2ncnc3ccccc23)c1C", "values": [{"measurement": "relative growth", "value": "136% (inactive)"}, {"measurement": "relative growth", "setting": "measured here: growth at 30 °C", "value": 92.1, "unit": "%"}]}
{"molecule": "Cc1cc(NC(=O)c2cc3ccc4cccnc4c3[nH]2)no1", "values": [{"measurement": "relative growth", "value": "108% (inactive)"}, {"measurement": "relative growth", "setting": "measured here: growth at 30 °C", "value": 92.6, "unit": "%"}]}
{"molecule": "CO/N=C(/C(=O)N[C@@H]1C(=O)N2C(C(=O)O)=C(CSc3nc(=O)c(O)nn3C)CS[C@H]12)c1csc(N)n1", "values": [{"measurement": "relative growth", "value": "-0.87% (active)"}, {"measurement": "relative growth", "setting": "measured here: growth at 30 °C", "value": -0.54, "unit": "%"}]}
{"molecule": "CC1=CC(=O)C=CC1=N/C(=N\\S(=O)(=O)c1ccc(C)cc1)c1ccccc1", "values": [{"measurement": "relative growth", "value": "104% (inactive)"}, {"measurement": "relative growth", "setting": "measured here: growth at 30 °C", "value": 57.7, "unit": "%"}]}
{"molecule": "CCOC(=O)c1c(NC(=O)C(F)(F)F)sc2c1CCCC2", "values": [{"measurement": "relative growth", "value": "101% (inactive)"}, {"measurement": "relative growth", "setting": "measured here: growth at 30 °C", "value": 93.2, "unit": "%"}]}
{"molecule": "N#C/C(=C\\c1ccc(-c2ccc(S(=O)(=O)N3CCOCC3)cc2)o1)S(=O)(=O)c1ccc(Br)cc1", "values": [{"measurement": "relative growth", "value": "87.4% (inactive)"}, {"measurement": "relative growth", "setting": "measured here: growth at 30 °C", "value": 90.9, "unit": "%"}]}
{"molecule": "CCc1ccc(CNC(=O)c2ccc(CS(=O)c3ccc(Br)cc3)o2)cc1", "note": "(stereo unspecified)", "values": [{"measurement": "relative growth", "value": "19.5% (active)"}, {"measurement": "relative growth", "setting": "measured here: growth at 30 °C", "value": 45.9, "unit": "%"}]}
{"molecule": "CC1Cc2ccccc2N1c1ccc2ccccc2n1", "note": "(stereo unspecified)", "values": [{"measurement": "relative growth", "value": "94.3% (inactive)"}, {"measurement": "relative growth", "setting": "measured here: growth at 30 °C", "value": 99.6, "unit": "%"}]}
{"molecule": "CCc1nnc(NC(=O)C2CCCN2S(=O)(=O)c2ccccc2)s1", "note": "(stereo unspecified)", "values": [{"measurement": "relative growth", "value": "119% (inactive)"}, {"measurement": "relative growth", "setting": "measured here: growth at 30 °C", "value": 89.3, "unit": "%"}]}
